The panel holds about 83,000 compounds, 20% with a hit somewhere; the sample as a whole holds those more often.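 The endpoint reported here, percent growth, reads 100 for growth as untreated, 0 for no net growth and -100 for all cells dead.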 Unmarked numbers belong to inactive results. Activity calls are given as the source filed them.
The compounds below were run on SR leukemia (assay: NCI-60 one-dose screen, 48 h (100 = growth as untreated, 0 = no growth, -100 = all killed)). Conditions: 10 µM unless noted.
Experimental: Growth inhibition of the SR human tumor cell line is measured as a screen for anti-cancer activity. Cells are grown in 96 well plates and exposed to the test compound for 48 hours. Compounds are tested at a single concentration, which is 10^-5 M for most compounds. The reported endpoint is percent growth (GI% or GIPRCNT), where numbers from 0 - 100% represent growth inhibition, and numbers from -100% - 0 represent cell death. For example, a value of 40 represents 60% growth inhibition. A value of 0 means no net growth occurred over the course of the experiment. A value of -40 indicates 40% of cells at the beginning of the experiment died by the end of the experiment. A value of -100 means all cells are dead at the end of the experiment.
NCI-60 Human Tumor Cell Lines Screen was performed using the standard one-dose NCI protocol, which is described in more detail at https://dtp.cancer.gov/discovery_development/nci-60/default.htm.
Compounds with GIPRCNT values below 10 were considered active. Activity score was based on GIPRCNT using the following formula: […]
Score is 0 for GIPRCNT values of 100 or above, 50 for GIPRCNT values of 0, and 100 for GIPRCNT values of -100.

Compared with `COc1ccc(NC(=O)[C@H](C)N)cc1C(=O)Nc1cccc(C2CC(=O)c3c(cc(OC)c(OC)c3OC)O2)c1` (stereo not given in full), `COc1c(F)ccc(C(=O)Nc2ccc3nc(NC(=O)C4CCCN(S(=O)(=O)c5ccc(C(F)(F)F)cc5)C4)sc3c2)c1F` (stereo not given) is lower in growth: 63.8% for the first, 43.4% for the second.

Going from `Cn1cc(-c2cc(N)n3nc(-c4cn(C)c5ccc(Cl)cc45)cc3n2)c2ccccc21` to `O=c1oc2ccccc2cc1-c1csc(N=Nc2c(O)[nH]c3ccc(Cl)cc23)n1`, the growth falls from 99.7% to 96.3%.

Going from `CCCCOc1ccc(NC(=O)c2sc3nc(C)ccc3c2N)cc1` to `CCOC(=O)c1ccc(Nc2nc(NN)nc(-c3ccc(OC)cc3)c2C#N)cc1`, the growth rises from 19.1% to 97.2%.

Compared with `N/C(=N\c1nc2ccccc2s1)NC(=O)Nc1ccccc1Br`, `O=C(Cn1c(/C=C/c2ccccc2)nc2ccccc2c1=O)Nc1ccccc1` is higher in growth: 12.1% for the first, 80.3% for the second.

Compared with `CC(=O)Nc1ccc(-c2nc3cc(-c4ccc(O)cc4)ccc3n2C)cc1`, `COc1ccc(/C=C/c2nc3ccccc3n3c(-c4ccc(Cl)cc4)nnc23)cc1` is higher in growth: 23.1% for the first, 60.1% for the second.

Going from `CC1(C)CC[C@]2(C(=O)Nc3ccccc3)CC[C@]3(C)C(=CCC4[C@@]5(C)C[C@@H](O)[C@H](O)[C@@](C)(CO)C5CC[C@]43C)C2C1` (stereo not given in full) to `C=C1CC[C@@H]2[C@]3(C)COC(c4cn[nH]c4-c4cccc(Br)c4)O[C@@H]3CC[C@@]2(C)[C@@H]1C/C=C1/C(=O)OCC1O` (stereo not given in full), the growth falls from 15.2% to 12.7%.

First: CC1=C(C(=O)c2ccccc2)C(c2ccc(-n3cncn3)cc2)n2c(nc3ccccc32)N1 (stereo not given)
Second: O=C(NNc1ccccc1)n1c(=O)c2ccccc2c(=O)n1-c1ccccc1
The growth of the first is lower: 76.9% for the first, 80.8% for the second.

First: COc1ccc(-c2nc(SCC(C)C)nc(NCCc3c[nH]c4ccccc34)c2C#N)cc1
Second: N#Cc1c(-c2cccc(Cl)c2Cl)cc(-c2c[nH]c3ccccc23)[nH]c1=O
The growth of the first is lower: 19.7% for the first, 42.3% for the second.

`CCOC(=O)C1=C(N)N(c2ccccc2)C2=C(C(=O)CC(C)(C)C2)C1c1ccc(Cl)cc1Cl` (stereo not given) and `Cc1cc2c(cc1Cl)C(=O)/C(=C/c1ccccc1)O2` are the same in growth: 10.1% for the first, 10.1% for the second.

First: O=C(/C=C/Nc1ccc2oc(=O)ccc2c1)c1cc2cc(Br)ccc2oc1=O
Second: O=C(O)c1cccc(-c2ccc(/C=N/NC(=O)c3[nH]c4ccc(Br)cc4c3-c3ccccc3)s2)c1
The growth of the first is higher: 99.2% for the first, 24.1% for the second.

First: S=c1c2ccccc2nc2n1CCc1c-2[nH]c2ccccc12
Second: CN(C)CCn1c2ccccc2c2nc3ccc([N+](=O)[O-])cc3nc21
The growth of the first is higher: 67.7% for the first, 13% for the second.

Going from `N/N=C(\N)c1c(N)nc(=S)[nH]c1-c1ccc(Cl)cc1Cl` to `CN(C)CCn1c2ccccc2c2nc3cc(C(F)(F)F)ccc3nc21`, the growth falls from 97.3% to 11.1%.

First: COC(OC)C1=C(C)OC(N)=C(C#N)C12C(=O)Nc1ccccc12 (stereo not given)
Second: C#CCOc1cc(N(CC)CC)ccc1C(C(=O)NC(C)(C)C)N(C(=O)C1CCc2cc(F)ccc2O1)c1ccc(F)cc1 (stereo not given)
The growth of the first is higher: 73% for the first, 26.7% for the second.

Going from `CCCCCCCCOc1cccc(S(=O)(=O)Nc2ccc(C)cc2C(=O)O)c1` to `O=C1CCCc2cc(OCC(=O)N3CCCCC3)ccc2N1`, the growth rises from 90% to 104%.

`CSc1ccc(C(=O)Nc2ccc3nnn(/C(C#N)=C/c4ccccn4)c3c2)cc1` was tested, and the growth was -9.41% (active).
With `O=C(O)c1ccc(-c2ccc(/C=N/NC(=O)c3[nH]c4ccc(Br)cc4c3-c3ccccc3)s2)cc1` the growth was 0.386% (active).
In the case of `Cn1cc(-c2cc3nc(-c4cn(C)c5ncccc45)cc(N)n3n2)c2ccccc21`, the growth is reported as -28.8% (active).
`O=C(COc1ccc(NC(=O)Nc2ccc(Cl)c(Cl)c2)cc1)N=Nc1c(O)[nH]c2ccc(Br)cc12` was tested, and the growth was 3.18% (active).
For `COc1ccc2c(c1)c(/C=N/Nc1ccc3ccccc3n1)cn2C`, the growth was -17.3% (active).
With `CCN(CC)c1ccnc(CNCCSC(c2ccccc2)(c2ccccc2)c2ccc(OC)cc2)c1` the growth was -49.4% (active).
In the case of `CCN(CC)c1ccnc(CNCCSC(c2ccccc2)(c2ccccc2)c2ccc(C)cc2)c1`, the growth is reported as -60.8% (active).
With `N#Cc1c(-c2ccc(Br)cc2)nc2n[nH]c(-c3ccc(Br)cc3)c2c1-c1ccc(C(F)(F)F)cc1` the growth was -11.6% (active).
With `CC1CCCCN1CCCNC(=O)N/C(N)=N/c1nc2ccccc2s1` (stereo not given) the growth was -17.1% (active).
In the case of `CN(C)c1nc(NCCNS(=O)(=O)c2ccc(C(=O)/C=C/c3ccc(C(F)(F)F)cc3)cc2)nc(Nc2ccc(F)cc2)n1`, the growth is reported as -26.2% (active).
For `CC(C)CSc1nc(NCCc2c[nH]c3ccccc23)c(C#N)c(-c2ccc(F)cc2)n1`, the growth was 3.42% (active).
`COc1ccc2c(c1)c(-c1cc3nc(-c4cn(C)c5ncc(Br)cc45)cc(N)n3n1)cn2C` was tested, and the growth was -6.89% (active).

Source: PubChem BioAssay (NCI)
